Sampled rows, rich in hits. Any-hit rate of the full collection: about 2.5%.
MEKK3 PB1 HTS – modulators of MEKK3-MEK5 PB1 binding, primary screen, biochemical, wildtype MEKK3, multiplex bead flow cytometry, Alexa488-MEK5; Mitogen-activated protein kinase kinase kinase 3 (Homo sapiens), Q99759; binding response (% of control), % at 10 µM; bead-based flow cytometry, Alexa488-MEK5 binding to MEKK3; actives lie on both sides; 0 = blocked by unlabeled MEK5, 100 = vehicle; AID 1529, 2009; 1.4% of 290,000 active;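 active = binding response more than 3 SD above or below the average of its plate-row segment, actives on both sides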;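 also: Alexa488 bead fluorescence after subtracting the streptavidin-only scavenger bead signal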
MEKK2 mut-MEK5 – MEK5 binding signal on mutant MEKK2 PB1, primary screen, biochemical, multiplex bead flow cytometry, Alexa488-MEK5 | Alexa488-MEK5 binding to MEKK2 mutant | percent response, % at 10 µM | 0.35% of 290,000 active; in the data active = percent response above about 24%, passing the limit was not always enough
MEKK2wt PB1 HTS – modulators of MEK5 binding to wildtype MEKK2, primary screen, biochemical, multiplex bead flow cytometry, Alexa488-MEK5; Alexa488-MEK5 binding to MEKK2 WT; actives lie on both sides; binding response (% of control), % at 10 µM; 1.1% of 290,000 active; in the data active = binding response below about 67% or above about 130%
GRK2 aptamer HTS – compounds blocking aptamer binding on GRK2 – biochemical, human GRK2, bead flow cytometry, HTS, primary screen; 0.59% of 330,000 active; FAM-aptamer displacement from GRK2; AID 488847, 2010; Beta-adrenergic receptor kinase 1 (Homo sapiens), P25098; inhibition of aptamer binding, % at 10 µM;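 active = inhibition of aptamer binding above 40%, roughly 3 SD of noise, on plates passing a quality check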;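 also: median bead fluorescence of bound FAM aptamer so fluorescent compounds give negative values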
MEKK2wt confirm – modulators of MEK5 binding to wildtype MEKK2, confirmation, biochemical, single concentration, multiplex bead flow cytometry | shares compounds with MEKK3 PB1 HTS | Alexa488-MEK5 binding to MEKK2 WT; actives lie on both sides | binding response (% of control), % at 10 µM | 2.4% of 5,900 active | AID 1892, 2009; in the data active = binding response below about 16% or above about 210%; inactive = in between
MEKK2mut confirm – mutant MEKK2 PB1-MEK5 binding signal retest – biochemical, single concentration, multiplex bead flow cytometry, confirmation | Alexa488-MEK5 binding to MEKK2 mutant | 2% of 5,900 active | percent response, % at 10 µM | AID 1893, 2009 | shares compounds with MEKK3 PB1 HTS; in the data active = percent response mostly above about 71%, no sharp cut-off; inactive = mostly below about 38%;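 also: higher means compound restores mutant binding toward wildtype level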
MEKK3 confirm – MEKK3 wild-type PB1 binding to MEK5, inhibitors, confirmation, biochemical, bead multiplex flow cytometry, single concentration, wildtype | shares compounds with MEKK3 PB1 HTS | binding response (% of control), % at 10 µM | Alexa488-MEK5 binding to MEKK3; hits give low values | AID 1894, 2009 | 1.8% of 5,900 active;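 active = binding response below 72% of control, or above a set upper limit, though filed actives all read lower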;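 also: 100% = DMSO only wells and 0% = binding blocked by excess unlabeled MEK5; lower values mean stronger disruption of MEK5 binding to MEKK3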
The depositor's hits bear a star; x = not tested or not shown; [ ] = dose if it differs, or a comment.

SMILES	MEKK3 PB1 HTS	MEKK2 mut-MEK5	MEKK2wt PB1 HTS	GRK2 aptamer HTS	MEKK2wt confirm	MEKK2mut confirm	MEKK3 confirm
CCOC(=O)C1CCN(C(=O)CCS(=O)(=O)c2ccc3c(c2)CCN3C(C)=O)CC1	126.0*	5.0	116.0	0.0	102.0	2.0	101.0
CCOc1ccc(S(=O)(=O)Nc2ccc(C(=O)N3CCCC3)cc2)cc1C(N)=O	97.0	-1.0	101.0	0.0	x	x	x
O=C(Nc1ccc(N2CCCCC2)c(Cl)c1)c1cccnc1	106.0	5.0	111.0	18.0	x	x	x
C[N+](C)(C)C/C=C1/COCO1	117.0	27.0*	120.0	0.0	111.0	13.0	108.0
COCCC(=O)N1CCC(Oc2ccc(C(=O)NCCc3cnn(C)c3)cc2)CC1	96.0	-9.0	101.0	1.0	x	x	x
COc1ccc2c(c1)nc(CN1CCN(CCO)CC1)n2C	110.0	32.0*	128.0	1.0	105.0	1.0	102.0
CN(C)CCCN1c2ccccc2CCc2ccc(Cl)cc21	77.0	13.0	148.0*	6.0	131.0	12.0	106.0
COc1ccccc1NC(=O)c1ccc(NC(=O)c2ccc(=O)[nH]c2)cc1	x	x	x	0.0	x	x	x
COC(=O)c1ccc(C23CC4(C2)[C@H](CN(CC2CCCCC2)[C@@H]4c2ccccc2)C3c2ccc(Cl)nc2)cc1 (stereo partly drawn)	108.0	7.0	88.0	2.0	x	x	x
CCN(CC)CCCn1c2c(c(SCC(=O)Nc3nccs3)nc1=O)CCC2	x	x	x	2.0	x	x	x
CCCNC(=O)CSc1nc(-c2cccs2)cc(C(F)(F)F)n1	100.0	1.0	101.0	0.0	x	x	x
CC(C)(C)c1ccc(C(O)CCCN2CCC(C(O)(c3ccccc3)c3ccccc3)CC2)cc1 (stereo not drawn)	84.0	24.0*	212.0*	0.0	142.0	33.0	107.0
Cc1cc(C)n(-c2ccc(C(=O)N3CC(C)OC(C)C3)cc2)n1 (stereo not drawn)	101.0	-7.0	96.0	0.0	x	x	x
O=C(Cc1ccc(-n2c(=O)c3sccc3n(CC(=O)Nc3ccccc3F)c2=O)cc1)NCc1ccco1	100.0	-5.0	92.0	0.0	x	x	x
OCCNc1ncnc2c1c(-c1ccccc1)c(-c1ccccc1)n2Cc1ccco1	101.0	1.0	103.0	2.0	x	x	x
CCCN(CCC)S(=O)(=O)c1ccc(Cl)c(OC)c1	98.0	0.0	101.0	0.0	x	x	x
CC(C(=O)OCC(=O)c1c(N)n(C)c(=O)n(C)c1=O)N1C(=O)c2ccccc2C1=O (stereo not drawn)	97.0	3.0	102.0	1.0	x	x	x
Cc1ccc(C)c(Cn2c(=O)n(C)c(=O)c3sccc32)c1	108.0	4.0	109.0	0.0	x	x	x
N=c1n(CCN2CCCCC2)c2ccccc2n1CC(=O)c1ccc(Cl)c(Cl)c1	102.0	28.0	173.0*	0.0	166.0	30.0	106.0
CC(=O)N1N=C(c2cccs2)CC1c1cccs1 (stereo not drawn)	101.0	1.0	98.0	0.0	x	x	x
COc1ccccc1NC(=O)c1cc2c(cc1Cl)N1CCCCCC1=NS2(=O)=O	x	x	x	0.0	x	x	x
COc1nc(N(C)C)nc(-n2nnc(C(C)=O)c2C)n1	2.0*[inhibitor]	-42.0	1.0*[inhibitor]	1.0	95.0	-8.0	97.0
CC1Cc2ccccc2N1C1=CC(=O)CCC1 (stereo not drawn)	0.0*[inhibitor]	-47.0	0.0*[inhibitor]	0.0	108.0	9.0	106.0
O=C(c1ccc(Cl)nc1)N1CCc2ccccc2C1	14.0*[inhibitor]	-46.0	21.0*[inhibitor]	1.0	98.0	0.0	102.0
